Compound activity (PubChem BioAssay)
sEH act: activators of human soluble epoxide hydrolase; P34913; purified human sEH enzymatic activity, activator screen; activation, % at 2 µM; 91,000 tested, 0.04% active; in the data active = activation above about 37%
Target sequence (P34913 whole entry, looked up): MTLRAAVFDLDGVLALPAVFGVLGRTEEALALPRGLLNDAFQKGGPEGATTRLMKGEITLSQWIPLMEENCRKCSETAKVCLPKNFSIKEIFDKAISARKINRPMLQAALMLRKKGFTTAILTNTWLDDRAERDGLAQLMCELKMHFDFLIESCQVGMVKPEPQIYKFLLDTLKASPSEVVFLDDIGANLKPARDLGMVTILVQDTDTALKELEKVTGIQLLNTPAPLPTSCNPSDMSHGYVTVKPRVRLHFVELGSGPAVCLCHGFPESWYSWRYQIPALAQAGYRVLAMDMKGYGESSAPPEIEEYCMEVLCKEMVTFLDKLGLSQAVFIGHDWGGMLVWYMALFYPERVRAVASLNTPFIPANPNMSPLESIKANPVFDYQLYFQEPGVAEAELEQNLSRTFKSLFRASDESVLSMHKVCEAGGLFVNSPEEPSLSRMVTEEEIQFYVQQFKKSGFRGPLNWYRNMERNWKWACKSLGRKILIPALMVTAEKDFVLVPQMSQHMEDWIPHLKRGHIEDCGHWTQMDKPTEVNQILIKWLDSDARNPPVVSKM
MRP resist rev: reverses drug resistance mediated by MRP | differential viability (reversal), % at 10 µM | 85,000 tested, 0.04% active | AID 602 | H69AR cells + 2 uM doxorubicin, CellTiter-Glo, 72 h;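 active = viability drop by adding the cancer drug above about 55%, with treated viability meeting a 40% cutoff, limit read from the data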;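 note: viability without doxorubicin minus viability with 2 µM doxorubicin for each compound; larger differential means the compound sensitizes cells more to doxorubicin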
sEH inh: blocks human soluble epoxide hydrolase activity; P34913; recombinant human sEH enzymatic activity assay; 91,000 tested, 0.34% active; inhibition, % at 2 µM; in the data active = inhibition above about 80%
Measles CPE: protection of cells from measles virus; Measles virus-infected cells, CPE protection, absorbance; protection (pct of control), % at 4 µM; 140,000 tested, 1.5% active; AID 841; in the data active = protection mostly above about 24%, no sharp cut-off; inactive = mostly below about 26%
sdo1 growth: compounds rescuing growth of sdo1-depleted yeast, bone marrow failure model | z-score at 10 µM | 140,000 tested, 0.21% active | S. cerevisiae sdo1-depleted JHY4D growth rescue, OD600 30 h; hits give high values; pdr5 snq2 efflux-pump mutant strain | AID 817;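 active = z-score above 3 at both the 24 hr and the 30 hr optical density reads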;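 note: z-score against mean and SD of all compound wells on the same plate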
MRP-1 activ: activators of MRP-1; H69AR cells + doxorubicin, viability rescue, CellTiter-Glo; viability increase, % at 10 µM; 140,000 tested, 0.61% active;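 active = viability gain under doxorubicin at or above a set limit, the compound median plus 3 SD, cut at about 4.7% in these data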;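 note: MRP-1 overexpressing cells given doxorubicin 25 µM after compound pretreatment; 18-22 h compound pretreatment then 72 h with doxorubicin before readout; 0% = doxorubicin-only wells and 100% = vehicle-treated cells without doxorubicin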
* = called active by the depositor; / = no result shown. Sampled rows, rich in hits. Any-hit rate of the full collection: about 2.5%.

SMILES	sEH act	MRP resist rev	sEH inh	Measles CPE	sdo1 growth	MRP-1 activ
CCc1ccc(/C(C)=N/Nc2cc(Cl)nc(C)n2)cc1	2.8	/	0.1	13.7	-0.13	7.9*
CC(C)CCOc1ncnc2c1sc1nc3c(cc12)CSC(C)(C)C3	4.3	-4.7	0.7	10.4	-0.93	6.3*
COCCCNC(=O)c1ccc2c(c1)OCO2	4.5	12.5	-6.7	22.7	0.94	0.1
COC(=O)c1ccc(C(=O)NC(=S)Nc2ccc3nc(SC)sc3c2)cc1	/	/	/	0.4	-0.96	-4.8
COc1ccc(C2(CNC(=O)c3cccc([N+](=O)[O-])c3)CCOCC2)cc1	/	/	/	5.1	0.22	-1.8
C=CCN1C(=O)/C(=C2/Sc3ccccc3N2C)SC1=Nc1c(C)n[nH]c1C	0.5	45.4	-1.7	5.8	-1.21	-4.0
Cc1ccc(NC(=S)NNC(=O)c2nn(C)c(C)c2Cl)cc1	11.6	/	-8.4	102.0*	1.61	1.0
CCOC(=O)C(=CNc1ccc(C)cc1C)C(=O)OCC	-3.8	/	2.8	37.4*	-0.7	-0.2
O=[N+]([O-])c1cc(/C=N/O)ccc1SCc1ccccc1	2.8	/	-4.0	75.5*	-1.18	-3.3
Cc1ccc(NC(=O)C2CCCN2S(=O)(=O)c2ccc3c(c2)n(C)c(=O)c(=O)n3C)cc1C (stereo not given)	/	/	/	15.0	0.63	-0.9
COc1ccnc(Oc2ccc3ccccc3c2)c1C#N	-2.2	/	1.4	18.9	0.32	0.2
O=C(Nc1ccccc1-c1nnc(SCc2ccccc2Cl)o1)c1ccccc1	10.8	/	-10.3	6.2	-0.38	3.4
COc1ccccc1N(C(C)=O)c1nc(C)cc(C)c1C#N	1.4	-15.7	1.8	5.0	1.5	-2.1
C[n+]1ccccc1COc1ccc(C(C)(C)C)cc1	/	/	/	5.5	0.13	-2.3
CCCN(CC1CC1)C(=O)CSc1nnc(-c2cc(-c3cccs3)nc3ccccc23)o1	-1.8	8.4	1.4	3.1	0.04	1.6
CN(C)c1oc(-c2ccc(OCc3ccccc3)cc2)nc1C#N	-1.3	2.2	4.5	4.2	-0.81	4.7*
O=C(CCSc1ccccc1)NCc1cccnc1	/	/	/	25.7	0.22	-3.4
O=C(CCn1c(=S)[nH]c2ccccc2c1=O)N1CCN(c2ccccn2)CC1	/	5.0	/	/	/	/
O=C(CN1CCOCC1)Nc1ncc(Cc2cccc(Cl)c2)s1	/	/	/	8.9	2.33	1.1
Cc1cc([N+](=O)[O-])nn1CC(=O)N1c2ccccc2CC1C (stereo not given)	/	/	/	11.9	-0.39	-1.4
CN(C)c1ccc(N/C=C/C(=O)c2ccccc2)cc1	-5.1	-13.2	4.2	7.8	0.96	0.3
O=C1N(c2cccc(Cl)c2)C(c2ccccc2)N2CCCN12 (stereo not given)	/	/	/	11.2	1.63	-0.9
Cc1nc(-c2cccnc2)sc1C(=O)Nc1ccc(Cl)cc1	0.8	/	1.3	33.0*	-0.86	-3.0
COc1ccc(/C=C/C(=O)NCc2cnn(C)c2C)cc1COc1ccc(Br)cc1	-0.5	/	-1.5	1.0	-0.84	5.3*
Cc1ccc(CNC(=O)C23CN(Cc4ccccc4)CC2C(c2ccc([N+](=O)[O-])cc2)=NO3)cc1 (stereo not given)	-5.8	/	6.5	41.3*	-0.26	-3.5
SMILES	sEH act	MRP resist rev	sEH inh	Measles CPE	sdo1 growth	MRP-1 activ
CC(=O)N1CCN=C1SCc1ccc(Cl)cc1	/	5.8	/	7.6	0.96	6.4*
O=C(CSc1nc(-c2ccco2)cc(C(F)(F)F)n1)N1CCN(Cc2ccccc2)CC1	5.7	6.0	-8.5	17.8	-1.78	-1.1
CC1CCc2c(C(=O)OCC(=O)Nc3cccc(S(=O)(=O)N4CCCCCC4)c3)csc2C1 (stereo not given)	/	/	/	5.9	0.58	5.1*
O=C(CSc1ccc2nnc(CCNS(=O)(=O)c3ccccc3)n2n1)Nc1nc2ccccc2s1	/	/	/	1.6	0.76	-3.5
CC(=O)CCN1CCOCC1	8.5	-13.5	-12.4	93.8*	-0.14	1.9
O=C(OC(C(=O)NCc1ccc2c(c1)OCO2)c1ccccc1F)c1ccco1 (stereo not given)	3.2	8.7	-6.5	3.3	-0.53	/
Cc1noc(C)c1S(=O)(=O)N(C)CC(=O)Nc1ccc(F)cc1	-16.7	21.5	14.8	7.0	0.27	0.0
CC(CNC(=O)C(C)C)NC(=O)C(C)C (stereo not given)	2.4	-8.6	-2.1	27.2*	-0.83	-1.6
Cc1c(Cl)c([N+](=O)[O-])nn1Cc1ccc(C(=O)N/N=C\c2cccc(Br)c2)o1	-95.5	/	95.6*	2.3	0.99	-2.7
Fc1ccc(-n2nnnc2-c2cnc(-c3cccs3)nc2C(F)(F)F)cc1	-5.2	/	5.2	25.3	-1.23	5.1*
Cn1cnnc1SCC(=O)N1CCc2ccccc21	3.6	-10.5	-2.9	11.4	1.01	-0.9
O=C1Nc2ccccc2N(O)N1c1cc(-c2cccc(Cl)c2)no1	18.3	-9.1	-19.7	33.0*	0.5	0.5
CSc1nnc2c(n1)c(C)nn2-c1ccc(C)cc1	6.4	-16.4	-3.9	37.9*	-0.79	-2.6
Cc1nn(C)c(C)c1CN(C)S(=O)(=O)c1ccc2ccccc2c1	-3.5	22.1	3.5	47.4*	-0.7	-0.7
COc1ccc(/C=N/Nc2nc(-c3ccc(Cl)cc3)cc(C(F)(F)F)n2)cc1OC	/	/	/	6.8	-1.42	5.6*
CC(C)OC(=O)c1ccc(NC(=O)c2ccco2)cc1	-2.6	-2.5	0.8	10.5	0.39	0.2
CC(C)OC(=O)CCNc1n[nH]c(=O)[nH]c1=O	-14.2	2.4	17.2	7.8	0.12	-0.7
O=C1c2ccccc2C(O)(Cc2ccccc2)N1c1ccc2c(c1)OCO2 (stereo not given)	/	-0.5	/	25.7	-1.26	-4.0
COc1ccc(C2CC(C(F)(F)F)n3ncc(C(=O)NCC4CCCO4)c3N2)cc1OC (stereo not given)	/	/	/	32.1*	0.48	-2.7
O=C(Cn1c2ccccc2c(=O)c2ccccc21)Nc1cccc(F)c1	/	/	/	12.3	-0.81	-0.3
CCN1C(=O)C(CC(=O)NCc2ccc(Cl)cc2)N(CC)C1=O (stereo not given)	18.6	-2.2	-19.0	5.3	1.63	-0.3
Cc1occc1C(=O)NC1CCCCCCC1	/	/	/	27.6*	-0.47	0.9
CCC(CC)C(=O)OCC(=O)Nc1cc(OC)c([N+](=O)[O-])cc1C	/	/	/	1.4	0.99	-2.6
CCOC(=O)C1CCCN(C(=O)c2ccc3c(=O)n(CCOC)c(=S)[nH]c3c2)C1 (stereo not given)	-10.6	0.6	10.2	27.9*	-0.48	-3.2
CC1(C)CC(=O)C2=C(C1)c1c(ccc3ccccc13)NC2c1ccc(Br)o1 (stereo not given)	-4.3	-3.0	4.5	14.8	-2.12	-0.8
COc1cc(NC(=O)c2ccco2)c(C(=O)OCC(=O)c2c[nH]c3ccccc23)cc1OC	/	/	/	0.1	-1.26	-2.0
O=[N+]([O-])c1ccc(O)c(N=Cc2sc3ccccc3c2O)c1	/	/	/	10.3	1.88	5.5*
COc1ccc2oc3cc(C)[n+]([O-])c(-c4ccc(C)cc4)c3c2c1	/	/	/	14.0	-1.08	-4.2
O=c1c2ccccc2nnn1CSc1ccccc1	/	/	/	12.8	0.22	1.9
